Screens as filed in PubChem.
Hits are enriched below; roughly 1% of the tested compounds scored in any of these assays.
PTHR1 agonist: agonists of human PTHR1 parathyroid hormone receptor | Potency, µM (series often up to 115 µM), for the others: top-dose activation, actives largely listed as activators | 0.075% of 410,000 active | HEK293 GP2 PTHR1 cells, GloSensor cAMP luminescence, 1 h | Q03431; further: potency means the concentration at half of the fitted maximal effect; nearly all actives have a fitted effect of over 55% in size
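HEK-293-derived GP2 cells expressing PTHR1 and a GloSensor cAMP reporter, 3,000/well, plated overnight, given luciferin plus IBMX (each 0.5 mM as added) for 1 h at 37 °C, then compound for 1 h at 37 °C. Luminescence was read after 15 min at room temperature.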
RXFP1 antagonist: blocks the human relaxin receptor RXFP1 | Q9HBX9 | HEK293-RXFP1, relaxin-stimulated cAMP HTRF, 30 min; active compounds read low | activity change, negative = inhibition, % at 57.5 µM | 0.59% of 350,000 active | AID 1259400;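 active means activity change of -60% or lower, but not beyond a set lower limit; inconclusive means change between -60% and -40%, or beyond the set limit; inactive means change above -40%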; further: on the % scale 0 is the no-effect control and ±100 the full control effect
Target sequence (Q9HBX9 whole entry, looked up): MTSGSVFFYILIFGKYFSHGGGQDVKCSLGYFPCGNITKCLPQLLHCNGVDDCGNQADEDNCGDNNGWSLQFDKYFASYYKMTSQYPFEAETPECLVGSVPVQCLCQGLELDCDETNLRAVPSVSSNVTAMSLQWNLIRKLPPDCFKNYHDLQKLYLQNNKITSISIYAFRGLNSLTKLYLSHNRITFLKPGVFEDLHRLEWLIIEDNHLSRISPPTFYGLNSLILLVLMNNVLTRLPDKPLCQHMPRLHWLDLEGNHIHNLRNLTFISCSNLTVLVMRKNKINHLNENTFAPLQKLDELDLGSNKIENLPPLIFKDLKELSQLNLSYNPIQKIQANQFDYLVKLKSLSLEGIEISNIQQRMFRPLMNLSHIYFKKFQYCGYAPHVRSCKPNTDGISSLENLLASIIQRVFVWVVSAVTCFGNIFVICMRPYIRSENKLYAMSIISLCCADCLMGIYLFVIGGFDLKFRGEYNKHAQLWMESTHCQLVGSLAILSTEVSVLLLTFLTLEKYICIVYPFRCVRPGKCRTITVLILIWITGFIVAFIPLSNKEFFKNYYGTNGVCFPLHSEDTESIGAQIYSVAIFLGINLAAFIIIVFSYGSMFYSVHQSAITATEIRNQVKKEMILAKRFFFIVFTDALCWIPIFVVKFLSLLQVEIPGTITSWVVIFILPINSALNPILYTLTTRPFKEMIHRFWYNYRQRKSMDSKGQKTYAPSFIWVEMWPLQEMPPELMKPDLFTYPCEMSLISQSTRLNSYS
gsp agonist: gsp mutant agonism | gsp mutant cells, cAMP HTRF, 30 min | Potency, µM (titrated, usually from 76.9 µM), for the others: top-dose activation (cAMP increase), usual class: activators | 0.13% of 340,000 active; active means well fitted activation curve with a large enough effect; inconclusive means small, poorly fitted or top-dose-only effect, or another doubt; inactive means no such curve, though single readings can be large or run the other way; cell line not stated here;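 further: phosphodiesterase inhibitor Ro 20-1724 added with compounds to block cAMP breakdown; potency means the concentration at half of the fitted maximal effect; nearly all actives have a fitted effect of over 60% in size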
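Cells in DMEM/10% FBS with G418 were pretreated with compounds in DMSO plus […] (300 uM stock) for 30 min at 37C. cAMP was measured by HTRF (cAMP-d2 plus anti-cAMP antibody-K) after 30 min at room temperature.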
RXFP1 agonist: agonists of human relaxin receptor RXFP1. Q9HBX9. HEK293T-RXFP1 cAMP TR-FRET, 30 min; response scale: percent of porcine relaxin response, buffer zero. Potency, µM (doses to about 57.5 µM), for inactives: at the highest dose activation, usual class: activators. 0.3% of 370,000 active. AID 2676; further: potency means the concentration at half of the fitted maximal effect; on the % scale 0 is the no-effect control and ±100 the full control effect; nearly all actives have a fitted effect of over 60% in size
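HEK293 cells stably expressing RXFP1, treated 30 min at 37C with compounds plus PDE4 inhibitor Ro 20174; cAMP measured by HTRF TR-FRET. Normalized to buffer and 29 nM porcine relaxin; EC50 by Hill fit.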
gsp antag: antagonists of gsp mutant (McCune-Albright syndrome) | Potency, µM (top dose mostly 76.9 µM), for inactives: at the highest dose activity change, negative = inhibition, usual class: inhibitors | 0.4% of 340,000 active | gsp-mutant cells, cAMP HTRF, 30 min; calls by dose curve; cell line not stated here;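 further: intracellular cAMP measured with PDE inhibitor Ro 20-1724 present during compound exposure; potency means the concentration at half of the fitted maximal effect; on the % scale 0 is the no-effect control and ±100 the full control effect; nearly all actives have a fitted effect of over 65% in size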
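Cells in G418 medium, seeded 16-24 h, 37C; buffer exchange to DPBS + 1 mM CaCl2, 0.5 mM MgCl2, 0.05% BSA; cpds in DMSO + […] (300 uM stock), 30 min 37C; HTRF cAMP detection.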
An asterisk follows results filed as active; i = inactive; ? = inconclusive; . = no result shown; + = active, no number; [ ] = dose if it differs, or a comment. Unless noted, the call rests on the fitted dose curve; in most records, active means well fitted curve in the direction sought with a large enough effect; inconclusive means small, poorly fitted or top-dose-only effect, or another doubt; inactive means no such curve, though single readings can be large; an effect the other way counts as inactive or inconclusive.

SMILES	PTHR1 agonist	RXFP1 antagonist	gsp agonist	RXFP1 agonist	gsp antag
Oc1cccc(/C=N/N(Cc2ccccc2)c2ccccc2)c1	i	-32	-3%[15.4 µM]	-1%	-73%
Cc1oc2c(c1C(=O)c1ccc(Cl)cc1)C(=O)C(=O)c1ccccc1-2	i	10	-29%	3%	56µM*
COc1cc(C2Nc3c(F)cccc3C3C=CCC32)cc(Br)c1OC (centres undefined)	-11%	-65*	-4%	-2%	1%
O=C(CC1C(=O)N(c2ccccc2)C(=S)N1c1ccccc1)c1ccccc1 (centres undefined)	-21%	-1	18%	0%	-25%
CCN(CC)S(=O)(=O)c1ccc2c(c1)N(CC(=O)N1CCN(c3cccc(Cl)c3)CC1)C(=O)CO2	-13%	-11	.	2%	.
CCc1ccc(NC(=O)c2ccc3c(=O)n4nc(Nc5ccccc5C)sc4nc3c2)cc1	i	.	.	2%	.
Cc1cc(C)c(NC(=O)CN(C)S(=O)(=O)c2ccc3c(c2)CCC(=O)N3)c(C)c1	i	-4	.	1%	.
Cc1ccn2c(-c3csc(NCc4ccccc4)n3)c(C)nc2c1	-40%[57.5 µM]	-25	-40%	1%	40µM*
COc1ccc(C(=O)NCCCN2CCN(CCCNC(=O)c3ccc(OC)c(OC)c3)CC2)cc1OC	-11%	-75*	8%[15.4 µM]	0%	6%
COc1ccccc1NC(=O)Cn1c(C)cc(=O)c2cccc(OC)c21	-38%	-11	1%[15.4 µM]	1%	28µM*
Cc1ccc(C2=NN(CC(=O)NCCc3ccc(Cl)cc3)C(=O)CC2)cc1	-16%	-8	.	1%	.
Cc1ccccc1Cn1c(=O)n(CCCC(=O)NCc2ccco2)c(=O)c2sccc21	i	-5	?	2%	-11%
COc1ccc(C(=O)NCC(=O)N=Nc2c(O)n(C)c3ccccc23)cc1OC	i	-5	-5%	2%	-2%
COc1ccc(C(=O)Nc2ccc3nc(SCC(=O)N(C)c4ccccc4)sc3c2)cc1	-17%	.	.	4%	.
Cc1ccc(-c2nn(-c3ccccc3)cc2/C=N/NC(=O)c2ccc(Br)o2)cc1	-17%	-9	0%	3%	32µM*
CCCCOc1cccc(C2/C(=C(\O)c3ccc4c(c3)OCCO4)C(=O)C(=O)N2CCN2CCOCC2)c1 (centres undefined)	-24%	2	16µM*	25µM*	-3%
CN(C)[C@@H]1C(=O)C(C(N)=O)=C(O)[C@@]2(O)C(=O)C3=C(O)c4c(O)cccc4C[C@H]3C[C@@H]12	.	-6	.	.	.
CCCC(O)(c1ccc(CC)cc1)C(CN1CCOCC1)c1ccccc1 (centres undefined)	-12%	-62*	-9%[15.4 µM]	-3%	1%
Cc1cc(OCCOCC[N+](C)(C)Cc2ccccc2)ccc1C(C)(C)CC(C)(C)C	.	-29	.	.	.
CCOC(=O)C1=C(C)N=c2s/c(=C/c3ccc(OCC(=O)O)c(OC)c3)c(=O)n2C1c1ccc(Cl)cc1 (centres undefined)	i	-14	19%[15.4 µM]	.	35µM*
O=C(Nc1nnc(C(F)(F)F)s1)C1COc2ccccc2O1 (centres undefined)	-35%	-7	0%	-3%	35µM*
COc1ccc(NC(=O)N(Cc2ccco2)C2CCN(C(C)=O)CC2)c(OC)c1	-10%	-10	.	-1%	.
C(=N\Nc1nc(Nc2ccccc2)nc(N2CCOCC2)n1)/c1c[nH]c2ccccc12	-14%	-11	1%	-2%	-24%
Cc1ccc(NC(=O)CCCn2c(=O)c3cccn3c3cccnc32)cc1C	-22%	0	.	14%	.
Cc1ccn2c(NC(=O)c3ccccc3)c(-c3cccs3)nc2c1	i	15	-27%	-4%	9%
SMILES	PTHR1 agonist	RXFP1 antagonist	gsp agonist	RXFP1 agonist	gsp antag
CCn1cc(C(=O)NCc2ccccc2)c(=O)c2cc(S(=O)(=O)N3CCOCC3)ccc21	?	.	.	4%	.
CCn1c(=O)cc(SCC(=O)NCc2ccccc2OC)c2ccccc21	-12%	.	.	6%	.
CC1(C)S[C@@H]2[C@H](NC(=O)Cc3ccccc3)C(=O)N2[C@H]1C(=O)O (tested in a mixture with another compound)	.	11	.	.	.
CCCOc1ccccc1Cn1c(=O)sc2ccccc21	i	-62*	.	0%	.
O=C(NC1CCCCC1)c1ccc(Cn2c(SCc3ccccc3F)nc3cccnc32)cc1	-41%	-3	.	-1%	.
O=C1NC2CCCCN2C12CCN(CCCN1c3ccccc3CCc3ccc(Cl)cc31)CC2 (centres undefined)	.	-74*	.	.	.
COC(=O)c1sc(NC(=O)C2CCCCC2C(=O)O)c(C(=O)OC)c1C (centres undefined)	i	16	14µM*	?	9%
O=C(O)c1cccc(Cn2c(Cl)c(/C=N/Nc3ccccc3)sc2=O)c1	i	-74*	-24%	-5%	-21%
CC(NC(=O)c1cccc(S(=O)(=O)N2CCN(Cc3ccccc3)CC2)c1)c1ccccc1Cl (centres undefined)	-6%	-12	-72%	.	+
COc1ccc(-c2cn3nc(N4CCC(C(=O)Nc5cc(Cl)ccc5C)CC4)sc3n2)cc1	i	-17	.	4%	.
O=C(CCN1C(=O)/C(=C/c2ccccc2Cl)SC1=S)NNC(=O)c1cccnc1	-4%	-12	3%[15.4 µM]	0%	-17%
Cc1ccc(-c2csc(NS(=O)(=O)c3cccc(F)c3)n2)o1	i	-75*	12%[15.4 µM]	.	-7%
O=C(Nc1cccc(Cl)c1)Nc1cc(S(=O)(=O)N2CCCCC2)ccc1Cl	-30%	-16	13%	0%	25µM*
CCOc1ccc(/C=N/NC(=O)c2ccccc2O)cc1CN1CC2CC(C1)c1cccc(=O)n1C2 (centres undefined)	-24%	.	.	0%	35µM*
N#C/C(=N\Nc1ccc(Cl)c(Cl)c1)C(=O)C1CC1	-32%	-36	-24%	2%	25µM*
O=C(CCCn1c(=S)[nH]c2cc3c(cc2c1=O)OCO3)N1CCN(c2ccccc2F)CC1	i	?	-13%	2%	-19%
Cc1nc2ccccc2n1CCc1nc2c3ccccc3nc(SCc3ccc(C#N)cc3)n2n1	-32%	6	.	0%	.
CN(C)c1ccc(/C=N/NC(=O)COc2ccccc2)cc1	i	-7	1%	3%	-14%
CC[n+]1c(/C=C/N(C)c2ccccc2)n(-c2ccccc2)c2ccc(-c3nc4ccccc4s3)cc21	-30%	-60*	2%[15.4 µM]	4%	?
CCOC(=O)C1CCN(C(=O)c2cc(S(=O)(=O)N(C)C)ccc2N2CCCC2)CC1	2%	-18	?	7%	-21%
Cc1ccc2[nH]nc(C(=O)N3CCCC(C(=O)c4ccc(Cl)cc4)C3)c2c1 (centres undefined)	-16%	-19	-13%[15.4 µM]	0%	14µM*
CCN(CC)c1c([N+](=O)[O-])c(=O)n(C)c2ccccc12	-46%	-35	-9%[15.4 µM]	-1%	-8%
O=C(COC(=O)/C=C/c1ccc(Cl)cc1)NC(=O)NCc1ccccc1	-11%	-61*	-4%[15.4 µM]	1%	7%
